Measurements reported in PubChem BioAssay AID463173 (ICCB-Longwood Screening Facility, Harvard Medical School, 2010).
In all, about 52,000 compounds went through this assay and about 1,700 (3.3%) were called active. The entries come from a sample that favours actives as a whole. A number with no mark means an inactive call. No stated cut-off is given here; in the data, active means survival mostly below about 52% (no sharp cut-off); inactive means mostly above about 56%.

What follows are compounds tested on Wild type (assay: growth inhibition of S. aureus wild type versus tarO mutant, primary screen, teichoic acid synthesis inhibitors, RN4220, OD600 (AID 463173)). Details: S. aureus RN4220 wild type/DeltatarO growth, OD600, 18 h, active compounds read low, screened at 18.75 µg/mL (by protocol).
Compound CC1CCc2nc3ncn(Cc4cccc(F)c4)c(=O)c3cc2C1 (stereo not drawn) has a survival of 66%. CC(=O)N1c2ccccc2N(C)C(=O)C1(C)C was tested, and the survival was 105%. COc1cc(C2C(=O)N(C3CCCCC3)CC(=O)N2CCc2ccccc2)ccc1OC(C)C (stereo not drawn) gave a survival of 89%. In the case of CCC(=O)Nc1sc2c(c1C(=O)Nc1ccc(OC)cc1)CCC(C(C)(C)C)C2 (stereo not drawn), the survival is reported as 2% (active). Compound CC(=O)c1cccc(NC(=O)CN2C(=O)CCc3cc(S(=O)(=O)N4CCCCC4)ccc32)c1 has a survival of 82%. Cc1ccc(C2c3c(-c4ccccc4O)n[nH]c3C(=O)N2CCc2ccccc2)cc1 (stereo not drawn) showed a survival of 58%. With Cc1cc(C)n(-c2nc3ccccc3nc2N2CCN(c3cccc(C)c3C)CC2)n1 the survival was -1% (active). For CN(Cc1ccccc1)C(=O)CSc1c2c(nc3ccc(Cl)cc13)CCCC2, the survival was 0% (active). Cc1sc2c(c1C)c(=O)n(CCc1ccccc1)c(=O)n2Cc1ccc(C(C)(C)C)cc1 showed a survival of 85%. Work on N#C/C(=C\c1cc(Br)c(O)c(Br)c1)c1nc2ccccc2c(=O)[nH]1 yielded a survival of 94%. For Cn1c(C(C(=O)NCC2CCCO2)N(C(=O)Cn2nnc3ccccc32)c2ccc3c(c2)OCO3)nc2ccccc21 (stereo not drawn), the survival was 111%. In the case of O=C(Nc1nc2ccccc2s1)c1ccc(S(=O)(=O)N2CCCC2)cc1, the survival is reported as 80%. In the case of Cc1ccc(C)c(N2CCN(c3nc4ccccc4c(=O)n3-c3ccc(Cl)cc3)CC2)c1, the survival is reported as 78%. CC(C)OCCCNC(=O)CN1C(=O)COc2ccc(S(=O)(=O)N3CCCCCC3)cc21 showed a survival of 98%. With COc1ccc(-c2cc(C(F)(F)F)c(C#N)c(SCC(=O)Nc3cccc(C)c3)n2)cc1 the survival was 74%. With CC(C)c1ccc(C(=O)Nc2cccc3cccnc23)cc1 the survival was -3% (active). For CC(C)Cc1ccc(S(=O)(=O)Nc2cc3c(cc2N2CCOCC2)n(C)c(=O)c(=O)n3C)cc1, the survival was 63%. For COC(=O)c1c(NC(=O)C(C)Oc2ccc(Cl)c(C)c2)sc(C)c1C (stereo not drawn), the survival was 10% (active). In the case of Cc1ccccc1C(=O)Nc1c(C)nc2ccccn2c1=O, the survival is reported as 10% (active). For Cc1ccccc1CNS(=O)(=O)c1csc(C(N)=O)c1, the survival was 128%. For CCc1ccc(NCc2cccn2-c2nnc(N3CCCCCC3)s2)cc1, the survival was -1% (active). O=C(Nc1ccccc1)C1CCCN1C1CCCCC1 (stereo not drawn) showed a survival of 108%. For Cc1nn2c(=O)cc(COC(=O)Cc3ccccc3)nc2s1, the survival was 80%. COc1ccc(N2CCN(CC(O)COc3ccc(C(C)(C)C)cc3)CC2)cc1 (stereo not drawn) gave a survival of 87%. With N#Cc1c(NC(=O)CN2CCCCC2)sc2c1CCC2 the survival was 109%. Work on O=C(NCc1ccc(Cl)cc1)c1cc2c(s1)-c1ccccc1SC2 yielded a survival of 62%. For Cc1ccccc1C(=O)Nc1nc2c(s1)CC(C(C)(C)C)CC2 (stereo not drawn), the survival was 124%. CC1CCC(Nc2nc3c(-c4ccc(Cl)cc4)nnn3c3ccccc23)CC1 (stereo not drawn) was tested, and the survival was 25%. In the case of COC(=O)c1c(NC(=O)COc2cc(C)c(Cl)c(C)c2)sc2c1CCCC2, the survival is reported as 140%. Cc1ccc(NC(=O)C2CC(=O)n3cnnc3N2)cc1Cl (stereo not drawn) showed a survival of 105%. For COc1ccc(CNc2nc(-c3ccc(Cl)cc3)nn2S(=O)(=O)c2ccc(C)cc2)cc1, the survival was 64%. Compound COc1ccccc1OCCCCn1c(C2CC(=O)N(c3ccccc3Cl)C2)nc2ccccc21 (stereo not drawn) has a survival of 85%. Cc1ccc(CN2CCCN(CC(=O)Nc3ccc(C)cc3C)S2(=O)=O)cc1 was tested, and the survival was 85%. Compound CCn1c(CN2CCCCC2)nc2cc(NC(=O)COc3ccc([N+](=O)[O-])cc3)ccc21 has a survival of 79%. For CCOc1ccc(-n2c(SCC(=O)Nc3ccc(F)cc3)nc3c([nH]c4ccccc43)c2=O)cc1, the survival was 88%. With CCOc1ccc(CNC(=O)c2cc3c(=O)n(Cc4cccs4)ccc3nc2C)cc1 the survival was 118%. With COc1ccccc1N1CCN(C(c2ccccc2)c2nnc(-c3ccccc3Cl)o2)CC1 (stereo not drawn) the survival was 0% (active). For COc1ccccc1C(=O)n1nc(-c2ccccc2)nc1NCc1ccc(Cl)cc1, the survival was 66%. In the case of O=C(NCCCN1CCN(c2ccc(F)cc2)CC1)c1cc2c(s1)-c1ccccc1OC2, the survival is reported as 62%. For CC(=O)Nc1ccc(S(=O)(=O)N2CCC(c3ccncc3)CC2)cc1, the survival was -6% (active). Work on Cc1cc(C)cc(-n2c(SCC(=O)N3CCCC3)nc3c([nH]c4ccccc43)c2=O)c1 yielded a survival of 69%. CCC(=O)N1CCc2cc(S(=O)(=O)NC(C(=O)NCc3ccccc3Cl)C(C)C)ccc21 (stereo not drawn) showed a survival of 84%. With Cc1cc2ccccc2n1-c1ccc(C(=O)N2CCC(C(=O)NCc3ccc(F)cc3)CC2)s1 the survival was 1% (active). Cc1ccc(NC(=O)c2cc(S(=O)(=O)N3CCCCC3)c[nH]2)cc1N(C)C gave a survival of 87%. For CCCCN1C(C(=O)c2ccccc2)=C(OC(=O)CC)c2ccccc2S1(=O)=O, the survival was 0% (active). For CCn1cc(CCC(=O)NCc2ccccc2OC)c2ccccc21, the survival was 76%. COc1cccc(CNC(=O)c2ccc3oc(=O)n(Cc4ccccc4)c3c2)c1 was tested, and the survival was -3% (active). In the case of CN(C)CCNC(=O)c1ccc2c(c1)N(Cc1c(F)cccc1Cl)C(=O)c1ccccc1S2, the survival is reported as 105%. In the case of Cc1cccc(NC(=O)NCCn2c(=O)oc3ccc(C)cc32)c1, the survival is reported as 88%. With Cc1ccc2nc(CSc3nnc(NC(=O)COc4ccccc4)s3)cc(=O)n2c1 the survival was 63%. O=C(CSc1nnc2[nH]c(=O)cc(-c3ccccc3)n12)Nc1ccc(F)cc1F gave a survival of 94%. O=C(NCCc1ccccc1)c1cc(-c2ccc(Cl)cc2)on1 gave a survival of 101%. In the case of COc1ccc(NC(=O)CCS(=O)(=O)c2nc(-c3cccs3)cc(C(F)(F)F)n2)cc1OC, the survival is reported as 100%. Cc1ccc(C(=O)Nc2cccc(C(=O)OCc3cc(=O)n4nc(C5CC5)sc4n3)c2)cc1 was tested, and the survival was 55%. In the case of CC(=O)c1ccc(N2CCN(C(=O)CCS(=O)(=O)c3ccc4c(c3)oc(=O)n4C)CC2)cc1, the survival is reported as 89%. In the case of Cc1cccc(OCC(=O)Nc2cccc(-c3nc4ccccc4s3)c2)c1, the survival is reported as 5% (active). CCc1ccc(OC(C)C(=O)N2CCC(c3nc4ccccc4o3)CC2)cc1 (stereo not drawn) gave a survival of 92%. Cc1ccc(-c2nc3ccccn3c2Nc2ccc3c(c2)OCCO3)o1 showed a survival of 62%. For CCOC(=O)CSc1nc2sc3c(c2c(=O)n1-c1ccccc1)CCC(C(C)(C)C)C3 (stereo not drawn), the survival was 70%. In the case of COC(=O)c1ccc(Cn2c(SCc3ccccc3F)nc3ccncc32)cc1, the survival is reported as 74%. Work on Cc1cccc(N2CCN(S(=O)(=O)c3ccc(F)c(C(=O)Nc4cccc(Cl)c4C)c3)CC2C)c1 (stereo not drawn) yielded a survival of 100%. CCN(CC)C(=O)c1cc(-c2ccc(Cl)cc2)on1 was tested, and the survival was 51%. Compound Fc1ccc(Cn2c(-c3cccc(Br)c3)nc3ccccc32)cc1 has a survival of 120%. Compound Cc1ccc(Nc2c(-c3ccc(C)s3)nc3ccccn23)cc1 has a survival of 31%. For COc1ccc(-n2nc(-c3ccc(C)cc3)c3cnc4cc(F)c(F)cc4c32)cc1, the survival was 85%. CCCN(C(=O)CCc1nc(-c2ccc(OC)cc2)no1)c1ccccc1F was tested, and the survival was 0% (active). With CCOc1ccccc1NC(=O)CN(c1cc(C)cc(C)c1)S(=O)(=O)c1c(C)nn(C)c1C the survival was 69%. Compound CC1=C(C(=O)Nc2ccccc2)C(c2ccc(O)cc2)n2nc(SCc3ccccc3)nc2N1 (stereo not drawn) has a survival of 115%. With O=C(CN1C(=O)C2(SCC(=O)N2c2ccc(F)c(F)c2)c2ccccc21)Nc1cccc(Cl)c1 (stereo not drawn) the survival was 68%. In the case of CCOC(=O)c1cnc2cc(C(F)(F)F)ccc2c1N1CCN(c2ccc(F)cc2)CC1, the survival is reported as 58%. In the case of COc1cc(OC)c(N(C)C(=O)CSc2c3c(nc4ccc(Cl)cc24)CCCC3)cc1Cl, the survival is reported as 2% (active). Compound Cc1cn(C)c(CC(=O)Nc2ccc(F)cc2Cl)c1C(=O)O has a survival of 76%. For CCOC(=O)c1c(SCC(=O)Nc2nc3ccccc3s2)nc(=O)[nH]c1C, the survival was 1% (active). In the case of COc1ccc(-c2cc(C)no2)cc1S(=O)(=O)N1CCOc2ccccc21, the survival is reported as 80%. Compound CS(=O)(=O)c1cccc(S(=O)(=O)c2cccc(S(C)(=O)=O)c2)c1 has a survival of 86%. COc1cc(SC)ccc1C(=O)N1CCn2c3c(c4cc(C)ccc42)CCCC31 (stereo not drawn) was tested, and the survival was 85%. For COc1cc(C(=O)Nc2ccc(OCc3cc(=O)n4cccc(C)c4n3)cc2)cc(OC)c1OC, the survival was 133%. COc1ccc(CNc2nc(-c3ccco3)nn2C(=O)c2ccccc2Cl)cc1 showed a survival of 95%. In the case of CCc1ccc(-c2nc3cc(NC(=O)c4cc5ccccc5cc4OC)ccc3o2)cc1, the survival is reported as 14% (active). Compound O=C(CC1(O)C(=O)N(CCc2ccccc2)c2ccc(Br)cc21)c1ccccc1 (stereo not drawn) has a survival of 15%. In the case of Cc1ccc(OCc2nc(C#N)c(NCCc3ccccc3)o2)cc1, the survival is reported as -1% (active). With COc1ccc(OC)c(CNC(=O)c2ccc(-c3nc(CSc4ccccc4)c(C)o3)cc2)c1 the survival was 129%. CS(=O)(=O)c1ccc(-c2nnc(NC(=O)c3ccc4c(c3)OCCO4)o2)cc1 showed a survival of 75%. For Cc1ccc(CNC(=O)c2cnn3c(C)c(Cc4c(F)cccc4Cl)c(C)nc23)cc1, the survival was 65%. Clc1cccc(-c2noc3ncnc(NC4CCCCC4)c23)c1 showed a survival of 79%. Compound O=C(NCc1ccc(F)cc1)C(=O)NCC(c1ccc2c(c1)OCO2)N1CCOCC1 (stereo not drawn) has a survival of 88%. O=C(Nc1ccc2oc(-c3ccncc3)nc2c1)c1ccccc1Cl was tested, and the survival was 73%. Cc1ccc(C(=O)N2CCN(c3cccc(Cl)c3)CC2)cc1-n1c(C)nc2cccnc21 was tested, and the survival was 84%. With CC(NCc1ccc2c(c1)OCO2)C(=O)NC1CCCCC1 (stereo not drawn) the survival was 103%. With CCOCCCn1c(SCC(=O)NCCCOC)nc2c(sc3ccccc32)c1=O the survival was 134%. Work on O=C(CSc1nnc(-c2ccc(F)cc2)o1)N1CCCc2ccccc21 yielded a survival of 66%. CS(=O)(=O)NCC(c1ccco1)N1CCN(c2ccccc2)CC1 (stereo not drawn) was tested, and the survival was 83%. CCOc1ccc(OCC)c(Nc2cc(C)nc3nc(-c4ccco4)nn23)c1 was tested, and the survival was -1% (active). With Cc1ccc(C2=NN(CC(=O)NCCC(C)C)C(=O)CC2)cc1 the survival was 10% (active). For CCc1ccc(NC(=O)Cn2c(=O)n(CCC(=O)NCCc3ccc(OC)c(OC)c3)c(=O)c3ccccc32)cc1, the survival was 102%. With C=Cc1ccc(Cn2c(=O)cc(C)c3c(C)nn(-c4ccccc4)c32)cc1 the survival was -1% (active). Work on CCc1ccc(NC(=O)Cn2c(=O)n(CC3CCCO3)c(=O)c3cc(OC)c(OC)cc32)cc1 (stereo not drawn) yielded a survival of 68%. Compound CCN(CC)S(=O)(=O)c1ccc(C(=O)N2CC(=O)Nc3ccc(F)cc3C2c2ccccc2)cc1 (stereo not drawn) has a survival of 81%.
